For four compounds, AC50 and outcome results are on record in PubChem BioAssay (EPA / NIEHS).

Read-out in test [1]: C-C motif chemokine 2 (Homo sapiens) (UniProt P13500)
Put plainly: BSK_KF3CT_MCP1: BioMAP Diversity Plus: KF3CT Assay for Monocyte Chemoattractant Protein 1 (MCP1/CCL2) Biomarker Activity (AID 2283073). The conditions noted are these: primary human keratinocytes with fibroblasts; actives raise or lower the signal. In short, it runs like this: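 KF3CT skin co-culture (keratinocytes/foreskin fibroblasts), 24 h post-dose; MCP-1 by ELISA; gain/loss of signal fit bidirectionally vs DMSO baseline.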

Read-out in test [2]: urokinase plasminogen activator (uPA), PLAU (gene 5328)
The test is described as follows: BSK_KF3CT_uPA: BioMAP Diversity Plus: KF3CT Assay for urokinase plasminogen activator (uPA) Biomarker Activity (AID 2283075). The following applies: primary human keratinocytes with fibroblasts; actives raise or lower the signal. The essentials:
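Primary human keratinocyte/foreskin fibroblast co-culture exposed to chemical; uPA measured by ELISA at 24 h. Bidirectional fit versus DMSO, with parallel SRB total-protein staining for cytotoxicity.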

Read-out in test [3]: CD40, CD40 (gene 958)
The test is described as follows: BSK_LPS_CD40: BioMAP Diversity Plus: LPS Assay for CD40 Biomarker Activity (AID 2283076). The conditions noted are these: primary human HUVEC with PBMC; actives raise or lower the signal. The essentials:
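ELISA readout of CD40 in HUVEC/PBMC co-culture (BSK_LPS system), 24 h post-dosing; bidirectional curve fit, DMSO baseline; parallel SRB total-protein staining for cytotoxicity.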

Read-out in test [4]: E-selectin (Homo sapiens) (UniProt P16581)
The test is described as follows: BSK_LPS_Eselectin: BioMAP Diversity Plus: LPS Assay for Eselectin Biomarker Activity (AID 2283077). The conditions noted are these: primary human HUVEC with PBMC; actives raise or lower the signal. The essentials:
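ELISA readout of E-selectin, 24 h post-dose, HUVEC + PBMC co-culture (LPS system). Gain or loss of signal vs DMSO baseline, bidirectional fit.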

Read-out in test [5]: Interleukin-8 (IL8), CXCL8 (gene 3576)
The test is described as follows: BSK_LPS_IL8: BioMAP Diversity Plus: LPS Assay for Interleukin-8 (IL8) Biomarker Activity (AID 2283078). The conditions noted are these: primary human HUVEC with PBMC; actives raise or lower the signal. The essentials:
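HUVEC + PBMC co-culture, LPS-activated; test chemicals dosed, IL-8 read by ELISA at 24 h. Bidirectional curve fit vs DMSO baseline (gain or loss of signal).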

Test [6] can be described thus: BSK_LPS_SRB: Viability Assessment in the BioMAP Diversity Plus: LPS Assay (AID 2283079).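 Also: total protein by sulforhodamine B absorbance as a cytotoxicity measure; measured one day after compound addition; fitted in both directions against DMSO so loss or gain of signal counts.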 The conditions noted are these: primary human HUVEC with PBMC. The essentials:
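HUVEC + PBMC co-culture, LPS-stimulated; compound 24 h. 10% TCA fix, 0.1% SRB stain, A560. Bidirectional fit vs DMSO.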

Read-out in test [7]: Interleukin-1 alpha (IL1a), IL1A (gene 3552)
The test is described as follows: BSK_LPS_IL1a: BioMAP Diversity Plus: LPS Assay for Interleukin-1 alpha (IL1a) Biomarker Activity (AID 2283080). The following applies: primary human HUVEC with PBMC; actives raise or lower the signal. The essentials: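 HUVEC/PBMC co-culture, LPS system; 24 h after dosing; IL-1a by ELISA; gain or loss of signal fitted bidirectionally vs DMSO baseline.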

Read-out in test [8]: Monocyte Chemoattractant Protein-1 (MCP1), CCL2 (gene 6347)
Put plainly: BSK_LPS_MCP1: BioMAP Diversity Plus: LPS Assay for Monocyte Chemoattractant Protein-1 (MCP1) Biomarker Activity (AID 2283081).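 As to AC50: secreted MCP-1 protein quantified by ELISA in culture supernatant.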 The conditions noted are these: primary human HUVEC with PBMC; actives raise or lower the signal. In short, it runs like this:
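ELISA read-out of MCP-1 after 24 h chemical dosing of a human umbilical vein endothelial cell/peripheral blood mononuclear cell co-culture stimulated with LPS. Gain or loss of signal fitted relative to DMSO controls.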

Test [9] is described as follows: BSK_LPS_PGE2: BioMAP Diversity Plus: LPS Assay for Prostaglandin E2 (PGE2) Biomarker Activity (AID 2283082). The conditions noted are these: primary human HUVEC with PBMC; actives raise or lower the signal. In short, it runs like this: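 Endpoint derived from bidirectional curve fitting versus DMSO of ELISA-measured PGE2 in LPS-stimulated human primary vascular co-culture (HUVEC with PBMC) harvested at 24 h.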

Read-out in test [10]: Macrophage colony-stimulating factor (MCSF), CSF1 (gene 1435)
The test is described as follows: BSK_LPS_MCSF: BioMAP Diversity Plus: LPS Assay for Macrophage colony-stimulating factor (MCSF) Biomarker Activity (AID 2283083). The conditions noted are these: primary human HUVEC with PBMC; actives raise or lower the signal. In short, it runs like this:
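HUVEC + PBMC co-culture (human primary), 24 h post-dose; M-CSF by ELISA; gain/loss of signal fitted bidirectionally vs DMSO baseline.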

Read-out in test [11]: Tissue Factor, F3 (gene 2152)
The test is described as follows: BSK_LPS_TissueFactor: BioMAP Diversity Plus: LPS Assay for Tissue Factor Biomarker Activity (AID 2283084). The following applies: primary human HUVEC with PBMC; actives raise or lower the signal. The essentials:
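HUVEC/PBMC co-culture, LPS-activated; CD142 ELISA read 24 h post-dose; bidirectional curve fit vs DMSO negative control.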

Read-out in test [12]: Vascular cell adhesion molecule 1 (VCAM1), VCAM1 (gene 7412)
The test is described as follows: BSK_LPS_VCAM1: BioMAP Diversity Plus: LPS Assay for Vascular cell adhesion molecule 1 (VCAM1) Biomarker Activity (AID 2283086). The following applies: primary human HUVEC with PBMC; actives raise or lower the signal. In short, it runs like this:
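Primary human vascular co-culture (umbilical vein endothelium plus PBMC) stimulated with LPS received chemical; 24 h later VCAM-1 was read by ELISA. Overt cytotoxicity was assessed by sulforhodamine B staining of parallel cultures at the same time point.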

Read-out in test [13]: CD38, CD38 (gene 952)
The test is described as follows: BSK_SAg_CD38: BioMAP Diversity Plus: SAg Assay for CD38 Biomarker Activity (AID 2283087). The following applies: primary human HUVEC with PBMC; actives raise or lower the signal. In short, it runs like this: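 Fluorescence ELISA of cell-surface CD38 served as the read-out, with either increase or decrease fitted against DMSO controls. Cells were a human umbilical vein endothelium plus PBMC co-culture under SEB/TSST-1 stimulation, measured 24 h after dosing.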

Read-out in test [14]: CD40, CD40 (gene 958)
Put plainly: BSK_SAg_CD40: BioMAP Diversity Plus: SAg Assay for CD40 Biomarker Activity (AID 2283088). The following applies: primary human HUVEC with PBMC; actives raise or lower the signal. In short, it runs like this: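 HUVEC/PBMC co-culture, 24 h post-dose; CD40 by ELISA, fluorescence intensity; bidirectional fit vs DMSO negative control.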

Read-out in test [15]: CD69, CD69 (gene 969)
The test is described as follows: BSK_SAg_CD69: BioMAP Diversity Plus: SAg Assay for CD69 Biomarker Activity (AID 2283089).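 As to AC50: cell surface CD69 protein quantified by ELISA with fluorescence detection.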 The conditions noted are these: primary human HUVEC with PBMC; actives raise or lower the signal. The essentials: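 Endothelial/PBMC co-culture; chemical added; 24 h incubation; CD69 ELISA with fluorescence detection; bidirectional fit vs DMSO.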

Read-out in test [16]: Monocyte Chemoattractant Protein-1 (MCP1), CCL2 (gene 6347)
Put plainly: BSK_SAg_MCP1: BioMAP Diversity Plus: SAg Assay for Monocyte Chemoattractant Protein-1 (MCP1) Biomarker Activity (AID 2283090). The conditions noted are these: primary human HUVEC with PBMC; actives raise or lower the signal. In short, it runs like this: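 MCP-1 levels in the endothelial–PBMC SAg co-culture were quantified by ELISA at 24 h post-dosing; both increases and decreases versus DMSO scored. Cytotoxicity monitored by SRB total protein in parallel cultures.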

Read-out in test [17]: E-selectin (Homo sapiens) (UniProt P16581)
The test is described as follows: BSK_SAg_Eselectin: BioMAP Diversity Plus: SAg Assay for Eselectin Biomarker Activity (AID 2283091). The conditions noted are these: primary human HUVEC with PBMC; actives raise or lower the signal. In short, it runs like this: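 E-selectin ELISA readout at 24 h post-dosing in human umbilical vein endothelial cell/PBMC co-culture; gain or loss of signal fitted relative to DMSO baseline.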

Read-out in test [18]: Monokine induced gamma interferon (MIG), CXCL9 (gene 4283)
Put plainly: BSK_SAg_MIG: BioMAP Diversity Plus: SAg Assay for Monokine induced gamma interferon (MIG) Biomarker Activity (AID 2283092). The conditions noted are these: primary human HUVEC with PBMC; actives raise or lower the signal. The essentials:
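Measures CXCL9 protein by ELISA in a human vascular primary-cell co-culture (umbilical vein endothelium with PBMC) 24 h after chemical addition. Activity is scored up or down from the DMSO control.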

The source made the active and inactive calls. The calls were made as follows: active = hit-call score of the fitted dose curve at least 0.9, where 1 is the maximum; inactive = score below 0.9.

In general, AC50 refers to the midpoint of the concentration-response curve, whichever way the signal moves.

E-selectin (Homo sapiens), sequence (P16581 whole entry, looked up): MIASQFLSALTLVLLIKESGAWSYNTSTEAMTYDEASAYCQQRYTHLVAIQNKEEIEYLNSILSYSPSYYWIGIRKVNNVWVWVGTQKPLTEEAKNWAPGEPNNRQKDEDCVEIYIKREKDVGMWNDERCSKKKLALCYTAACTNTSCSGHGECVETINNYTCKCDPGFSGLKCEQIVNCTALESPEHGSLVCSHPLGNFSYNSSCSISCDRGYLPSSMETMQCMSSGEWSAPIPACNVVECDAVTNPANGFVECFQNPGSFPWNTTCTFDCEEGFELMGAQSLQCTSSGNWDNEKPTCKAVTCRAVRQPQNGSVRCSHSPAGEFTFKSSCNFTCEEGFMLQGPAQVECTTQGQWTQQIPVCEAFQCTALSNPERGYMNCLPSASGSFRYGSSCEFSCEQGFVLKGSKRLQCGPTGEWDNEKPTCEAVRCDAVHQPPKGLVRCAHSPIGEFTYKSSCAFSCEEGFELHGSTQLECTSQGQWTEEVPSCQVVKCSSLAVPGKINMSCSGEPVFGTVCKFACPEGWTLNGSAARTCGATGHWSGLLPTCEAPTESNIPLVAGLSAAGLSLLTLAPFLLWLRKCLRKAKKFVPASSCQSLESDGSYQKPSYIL

Consider `Cc1c([N+](=O)[O-])c(C)c([N+](=O)[O-])c(C(C)(C)C)c1[N+](=O)[O-]`, for which the half-maximal activity concentration (AC50) in [1] is 34 µM (active); in [7], 11.4 µM (active); in test [13], 1.63 µM (active). For the same compound, the result in test [2], in test [3], in test [4], in [5], in test [6] and in [8] was inactive. The outcome in test [9], in test [10], in [11], in test [12], in test [14] and in [15] was inactive. In addition, the result in [16], in [17] and in test [18] was inactive.
In the case of `CCOC(=O)CC(=O)CCl`, the outcome in test [1], in test [2], in [4], in [6] and in test [18] was inactive. Moreover, the AC50 in test [3] was 20 µM (active); in test [5] it was 31.9 µM (active); in [7], 31.1 µM (active); in test [8], 26.1 µM (active); in [9] it was 29 µM (active); in [10], 20 µM (active). The AC50 in test [11] is 33.1 µM (active); in test [12], 7.27 µM (active); in [13] it was 24.6 µM (active); in test [14], 20 µM (active); in test [15] it was 27 µM (active); in test [16] it was 20 µM (active). The half-maximal activity concentration (AC50) in test [17] is 20 µM (active).
On to `Cc1cccc(OP(=O)(Oc2cccc(C)c2)Oc2cccc(C)c2)c1`, for which the outcome in [1], in test [2], in [3], in [4], in test [5] and in [6] was inactive. Also, the result in [7], in [8], in test [9], in [10], in [11] and in test [12] was inactive. Also, the outcome in [13], in test [14], in test [15], in [16], in test [17] and in [18] was inactive.
`C#CCOC(=O)/C=C(C)/C=C/CC(C)CCCC(C)C` (configuration not stated): the outcome in test [1], in [2], in [6], in test [7], in [8] and in [9] was inactive. For the same compound, the outcome in test [10], in test [11], in test [12], in test [13], in test [14] and in test [16] was inactive. The result in test [17] and in test [18] was inactive. The AC50 in test [3] is 20 µM (active); in [4], 20 µM (active); in test [5] it was 0.242 µM (active); in test [15], 20 µM (active).
